Laboratory results: the supplement of paper PMC10646978
± gives the standard deviation.

Legend:
Settings in all cases: modulator concentration 10 µM
[1] = system: RAW-Dual (murine macrophage reporter line); test: NF-kB reporter (SEAP) activity fold change vs agonist alone; higher = enhanced NF-kB activity
Outline: (§1)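 In 384-well plates holding 50 000 RAW-Dual murine macrophage reporter cells per well, compound at 10 μM final was pre-incubated for 1 hour at 37 °C, after which a PRR agonist was added overnight. Supernatant SEAP read with QUANTI-Blue at 620 nm absorbance reported NF-κB, and Lucia luciferase read with QUANTI-Luc luminescence reported IRF. Fold change values come from dividing each reporter signal by the mean of agonist-only control wells on the same plate, averaged over replicate plates with propagated errors.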

[2] = system: RAW-Dual (murine macrophage reporter line); test: IRF reporter (Lucia luciferase) activity fold change vs agonist alone; higher = enhanced IRF activity
Outline: as §1

[3] = system: RAW-Dual (murine macrophage reporter line); test: viability score (confluency relative to resting cells, overnight) (fraction); higher = more viable, active = viable (0.7 or more)
Outline: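 Overnight exposure to 10 μM final compound was carried out on RAW-Dual macrophages in 384-well plates. IncuCyte software generated two confluency masks over all wells imaged with IncuCyte. The viability score gives confluency in relation to resting cells. A compound met the cutoff if each mask exceeded 70% of resting cells.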

[4] = agonist: CpG ODN 1826 0.5 ug/mL

## COc1ccccc1CC(=O)N1CCN(Cc2cnnn2-c2ccccc2F)CC1
[1]; [4]
  NF-kB reporter: 0.894 ± 0.048
[1]; agonist: LPS 0.1 ug/mL
  NF-kB reporter: 0.985 ± 0.084
[1]; agonist: MPLA […]
  NF-kB reporter: 1.15 ± 0.065
[2]; agonist: 3'3'-cGAMP 10 ug/mL
  IRF reporter: 1.16 ± 0.093
[2]; agonist: LPS 0.1 ug/mL
  IRF reporter: 1.14 ± 0.19
[2]; agonist: MPLA […]
  IRF reporter: 1.11 ± 0.46
[3]
  viability score: 1.01 (active)

## O=C(NCCN1CCOCC1)c1ccc(Cl)nc1
[1]; [4]
  NF-kB reporter: 0.917 ± 0.17
[1]; agonist: LPS 0.1 ug/mL
  NF-kB reporter: 1.15 ± 0.13
[1]; agonist: MPLA […]
  NF-kB reporter: 0.995 ± 0.1
[2]; agonist: 3'3'-cGAMP 10 ug/mL
  IRF reporter: 0.987 ± 0.026
[2]; agonist: LPS 0.1 ug/mL
  IRF reporter: 1.12 ± 0.21
[2]; agonist: MPLA […]
  IRF reporter: 1.09 ± 0.13
[3]
  viability score: 0.972 (active)

## COc1cc2c(cc1OC)C1C(=O)c3ccc4c(c3OC1CO2)CC(C(C)C)O4 (centres undefined)
[1]; [4]
  NF-kB reporter: 1.11 ± 0.19
[1]; agonist: LPS 0.1 ug/mL
  NF-kB reporter: 1.48 ± 0.12
[1]; agonist: MPLA […]
  NF-kB reporter: 2.31 ± 0.18
[2]; agonist: 3'3'-cGAMP 10 ug/mL
  IRF reporter: 0.857 ± 0.06
[2]; agonist: LPS 0.1 ug/mL
  IRF reporter: 1.89 ± 0.32
[2]; agonist: MPLA […]
  IRF reporter: 2.1 ± 0.4
[3]
  viability score: 0.976 (active)

## CC(=O)OC1CN2CCC1CC2.Cl (centres undefined)
[1]; [4]
  NF-kB reporter: 0.984 ± 0.35
[1]; agonist: LPS 0.1 ug/mL
  NF-kB reporter: 0.984 ± 0.12
[1]; agonist: MPLA […]
  NF-kB reporter: 0.971 ± 0.061
[2]; agonist: 3'3'-cGAMP 10 ug/mL
  IRF reporter: 0.914 ± 0.052
[2]; agonist: LPS 0.1 ug/mL
  IRF reporter: 0.869 ± 0.15
[2]; agonist: MPLA […]
  IRF reporter: 0.862 ± 0.081
[3]
  viability score: 1 (active)

## CCC1(c2c[nH]cn2)Cc2ccccc2C1.Cl
[1]; [4]
  NF-kB reporter: 0.752 ± 0.1
[1]; agonist: LPS 0.1 ug/mL
  NF-kB reporter: 1.11 ± 0.082
[1]; agonist: MPLA […]
  NF-kB reporter: 0.863 ± 0.05
[2]; agonist: 3'3'-cGAMP 10 ug/mL
  IRF reporter: 1 ± 0.05
[2]; agonist: LPS 0.1 ug/mL
  IRF reporter: 1.25 ± 0.11
[2]; agonist: MPLA […]
  IRF reporter: 1.07 ± 0.081
[3]
  viability score: 0.976 (active)

## Cc1cc(C(C#N)c2ccc(Cl)cc2)c(Cl)cc1NC(=O)c1cc(I)cc(I)c1O (centres undefined)
[1]; [4]
  NF-kB reporter: 0.812 ± 0.14
[1]; agonist: LPS 0.1 ug/mL
  NF-kB reporter: 0.999 ± 0.15
[1]; agonist: MPLA […]
  NF-kB reporter: 0.834 ± 0.055
[2]; agonist: 3'3'-cGAMP 10 ug/mL
  IRF reporter: 0.731 ± 0.058
[2]; agonist: LPS 0.1 ug/mL
  IRF reporter: 1.3 ± 0.11
[2]; agonist: MPLA […]
  IRF reporter: 1.02 ± 0.085
[3]
  viability score: 0.389 (inactive)

## O=C(O)c1nn(Cc2ccc(Cl)cc2Cl)c2ccccc12
[1]; [4]
  NF-kB reporter: 0.833 ± 0.12
[1]; agonist: LPS 0.1 ug/mL
  NF-kB reporter: 0.959 ± 0.14
[1]; agonist: MPLA […]
  NF-kB reporter: 0.943 ± 0.055
[2]; agonist: 3'3'-cGAMP 10 ug/mL
  IRF reporter: 0.926 ± 0.033
[2]; agonist: LPS 0.1 ug/mL
  IRF reporter: 1.04 ± 0.25
[2]; agonist: MPLA […]
  IRF reporter: 1.06 ± 0.18
[3]
  viability score: 1 (active)

## Cc1cccc2sc(NC(=O)c3cccn(Cc4ccc(Br)cc4)c3=O)nc12
[1]; [4]
  NF-kB reporter: 1.06 ± 0.12
[1]; agonist: LPS 0.1 ug/mL
  NF-kB reporter: 1.13 ± 0.096
[1]; agonist: MPLA […]
  NF-kB reporter: 1.02 ± 0.15
[2]; agonist: 3'3'-cGAMP 10 ug/mL
  IRF reporter: 1.04 ± 0.052
[2]; agonist: LPS 0.1 ug/mL
  IRF reporter: 1.32 ± 0.084
[2]; agonist: MPLA […]
  IRF reporter: 1.12 ± 0.085
[3]
  viability score: 1 (active)

## C1=C(c2c[nH]c3ccccc23)CCNC1
[1]; [4]
  NF-kB reporter: 0.448 ± 0.025
[1]; agonist: LPS 0.1 ug/mL
  NF-kB reporter: 1.03 ± 0.069
[1]; agonist: MPLA […]
  NF-kB reporter: 0.915 ± 0.079
[2]; agonist: 3'3'-cGAMP 10 ug/mL
  IRF reporter: 0.496 ± 0.016
[2]; agonist: LPS 0.1 ug/mL
  IRF reporter: 1.15 ± 0.077
[2]; agonist: MPLA […]
  IRF reporter: 0.898 ± 0.087
[3]
  viability score: 0.989 (active)

## CN1C(=O)COc2c(C(=O)NC3CN4CCC3CC4)cc(Cl)cc21.Cl (centres undefined)
[1]; [4]
  NF-kB reporter: 0.661 ± 0.054
[1]; agonist: LPS 0.1 ug/mL
  NF-kB reporter: 0.831 ± 0.09
[1]; agonist: MPLA […]
  NF-kB reporter: 1.08 ± 0.089
[2]; agonist: 3'3'-cGAMP 10 ug/mL
  IRF reporter: 0.997 ± 0.046
[2]; agonist: LPS 0.1 ug/mL
  IRF reporter: 1.42 ± 0.26
[2]; agonist: MPLA […]
  IRF reporter: 1.71 ± 0.51
[3]
  viability score: 0.94 (active)

## C=C1C[C@@H]2[C@H](CC[C@]3(C)C(=O)CC[C@@H]23)[C@@]2(C)C=CC(=O)C=C12
[1]; [4]
  NF-kB reporter: 0.843 ± 0.064
[1]; agonist: LPS 0.1 ug/mL
  NF-kB reporter: 0.79 ± 0.091
[1]; agonist: MPLA […]
  NF-kB reporter: 0.984 ± 0.033
[2]; agonist: 3'3'-cGAMP 10 ug/mL
  IRF reporter: 0.789 ± 0.051
[2]; agonist: LPS 0.1 ug/mL
  IRF reporter: 0.911 ± 0.095
[2]; agonist: MPLA […]
  IRF reporter: 0.908 ± 0.16
[3]
  viability score: 0.987 (active)

## OCC(O)Cc1ccc2c(c1)OCO2 (centres undefined)
[1]; [4]
  NF-kB reporter: 1.02 ± 0.096
[1]; agonist: LPS 0.1 ug/mL
  NF-kB reporter: 0.831 ± 0.062
[1]; agonist: MPLA […]
  NF-kB reporter: 0.906 ± 0.093
[2]; agonist: 3'3'-cGAMP 10 ug/mL
  IRF reporter: 0.988 ± 0.031
[2]; agonist: LPS 0.1 ug/mL
  IRF reporter: 1.37 ± 0.19
[2]; agonist: MPLA […]
  IRF reporter: 1.53 ± 0.25
[3]
  viability score: 0.994 (active)
